In the library only some 10% were active in any assay of this set; here they are far more common.
Six1-Eya2 blk – Six1/Eya2 interaction inhibition | activity change, % (concentration not given with the values) | AlphaScreen GST-Six1/His-Eya2 binding, biochemical; active compounds read low | Q15475+O00167 | actives 0.56% (n = 360,000); in the data active = activity change below about -65%; inconclusive = mostly about -30% to -63%; note: % is set by controls: 0 for no effect and ±100 for the full control effect
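Compounds are tested against tagged Six1 and Eya2 proteins bridged by glutathione donor and nickel acceptor beads; after a one-hour incubation at 37 °C without light, AlphaScreen emission is recorded.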
CtBP-E1A inh – inhibitors of CtBP/E1A interaction; AlphaScreen GST-E1A/His-CtBP binding, 1536-well; active compounds read low; activity change, % (test concentration not listed); actives 0.49% (n = 340,000); in the data active = activity change below about -65%; inconclusive = mostly about -30% to -63%; note: % is set by controls: 0 for no effect and ±100 for the full control effect
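AlphaScreen with 125 nM GST-E1A and 125 nM His-CtBP (5X stocks) in Tris pH 8.0, 300 mM NaCl, BSA, Tween 20, TCEP. Compounds preincubated 2 h at 37 deg C, then glutathione donor/nickel acceptor beads added for 1 h at 37 deg C in dark.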
HP1b binding inh – inhibitors of HP1-beta chromodomain binding to methylated histone tails. AlphaScreen HP1-beta / biotin-H3K9me3 peptide binding. Potency, µM (titrated, usually from 114 µM), for the others: at the top dose activity change, negative = inhibition, actives largely listed as inhibitors. AID 540317. actives 0.56% (n = 390,000); note: potency is the fitted concentration of half-maximal effect; nearly all actives have a fitted effect of over 70% in size
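HP1-beta protein (50 nM final) preincubated 30 min at room temperature with biotinylated H3(1-18)K9me3 peptide (50 nM) in PBS pH 7.4, 0.01% Tween-20, then compound added for 30 min. AlphaScreen streptavidin donor/nickel chelate acceptor beads (10 ug/mL final), 30 min dark, luminescence read.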
G9a inh – G9a (human) methyltransferase inhibition | G9a H3K9 monomethylation, AlphaScreen, 2 h | Q96KQ7 | actives 8.8% (n = 350,000) | Potency, µM (top dose mostly 102 µM), for the others: at the top dose activity, negative = inhibition, most hits filed as inhibitors; note: potency is the fitted concentration of half-maximal effect; % is set by controls: 0 for no effect and ±100 for the full control effect; nearly all actives have a fitted effect of over 75% in size
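Enzyme 20 nM + cpd, 15 min RT; add b-H3K9 pep 500 nM / SAM 20 uM; 2 h RT; anti-H3K9me1 Ab 0.5 ug/mL + SA donor / anti-rabbit acceptor beads 20 ug/mL each, 10 min; AlphaScreen read.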
BAZ2B inh – BAZ2B (human) inhibition | Q9UIF8 | AlphaScreen BAZ2B-H3K14Ac peptide displacement | Potency, µM (series often up to 114 µM), for inactives: at the top dose activity change, negative = inhibition, usual class: inhibitors | actives 4.4% (n = 360,000); note: potency is the fitted concentration of half-maximal effect; % is set by controls: 0 for no effect and ±100 for the full control effect; nearly all actives have a fitted effect of over 60% in size
Target sequence (Q9UIF8 whole entry, looked up): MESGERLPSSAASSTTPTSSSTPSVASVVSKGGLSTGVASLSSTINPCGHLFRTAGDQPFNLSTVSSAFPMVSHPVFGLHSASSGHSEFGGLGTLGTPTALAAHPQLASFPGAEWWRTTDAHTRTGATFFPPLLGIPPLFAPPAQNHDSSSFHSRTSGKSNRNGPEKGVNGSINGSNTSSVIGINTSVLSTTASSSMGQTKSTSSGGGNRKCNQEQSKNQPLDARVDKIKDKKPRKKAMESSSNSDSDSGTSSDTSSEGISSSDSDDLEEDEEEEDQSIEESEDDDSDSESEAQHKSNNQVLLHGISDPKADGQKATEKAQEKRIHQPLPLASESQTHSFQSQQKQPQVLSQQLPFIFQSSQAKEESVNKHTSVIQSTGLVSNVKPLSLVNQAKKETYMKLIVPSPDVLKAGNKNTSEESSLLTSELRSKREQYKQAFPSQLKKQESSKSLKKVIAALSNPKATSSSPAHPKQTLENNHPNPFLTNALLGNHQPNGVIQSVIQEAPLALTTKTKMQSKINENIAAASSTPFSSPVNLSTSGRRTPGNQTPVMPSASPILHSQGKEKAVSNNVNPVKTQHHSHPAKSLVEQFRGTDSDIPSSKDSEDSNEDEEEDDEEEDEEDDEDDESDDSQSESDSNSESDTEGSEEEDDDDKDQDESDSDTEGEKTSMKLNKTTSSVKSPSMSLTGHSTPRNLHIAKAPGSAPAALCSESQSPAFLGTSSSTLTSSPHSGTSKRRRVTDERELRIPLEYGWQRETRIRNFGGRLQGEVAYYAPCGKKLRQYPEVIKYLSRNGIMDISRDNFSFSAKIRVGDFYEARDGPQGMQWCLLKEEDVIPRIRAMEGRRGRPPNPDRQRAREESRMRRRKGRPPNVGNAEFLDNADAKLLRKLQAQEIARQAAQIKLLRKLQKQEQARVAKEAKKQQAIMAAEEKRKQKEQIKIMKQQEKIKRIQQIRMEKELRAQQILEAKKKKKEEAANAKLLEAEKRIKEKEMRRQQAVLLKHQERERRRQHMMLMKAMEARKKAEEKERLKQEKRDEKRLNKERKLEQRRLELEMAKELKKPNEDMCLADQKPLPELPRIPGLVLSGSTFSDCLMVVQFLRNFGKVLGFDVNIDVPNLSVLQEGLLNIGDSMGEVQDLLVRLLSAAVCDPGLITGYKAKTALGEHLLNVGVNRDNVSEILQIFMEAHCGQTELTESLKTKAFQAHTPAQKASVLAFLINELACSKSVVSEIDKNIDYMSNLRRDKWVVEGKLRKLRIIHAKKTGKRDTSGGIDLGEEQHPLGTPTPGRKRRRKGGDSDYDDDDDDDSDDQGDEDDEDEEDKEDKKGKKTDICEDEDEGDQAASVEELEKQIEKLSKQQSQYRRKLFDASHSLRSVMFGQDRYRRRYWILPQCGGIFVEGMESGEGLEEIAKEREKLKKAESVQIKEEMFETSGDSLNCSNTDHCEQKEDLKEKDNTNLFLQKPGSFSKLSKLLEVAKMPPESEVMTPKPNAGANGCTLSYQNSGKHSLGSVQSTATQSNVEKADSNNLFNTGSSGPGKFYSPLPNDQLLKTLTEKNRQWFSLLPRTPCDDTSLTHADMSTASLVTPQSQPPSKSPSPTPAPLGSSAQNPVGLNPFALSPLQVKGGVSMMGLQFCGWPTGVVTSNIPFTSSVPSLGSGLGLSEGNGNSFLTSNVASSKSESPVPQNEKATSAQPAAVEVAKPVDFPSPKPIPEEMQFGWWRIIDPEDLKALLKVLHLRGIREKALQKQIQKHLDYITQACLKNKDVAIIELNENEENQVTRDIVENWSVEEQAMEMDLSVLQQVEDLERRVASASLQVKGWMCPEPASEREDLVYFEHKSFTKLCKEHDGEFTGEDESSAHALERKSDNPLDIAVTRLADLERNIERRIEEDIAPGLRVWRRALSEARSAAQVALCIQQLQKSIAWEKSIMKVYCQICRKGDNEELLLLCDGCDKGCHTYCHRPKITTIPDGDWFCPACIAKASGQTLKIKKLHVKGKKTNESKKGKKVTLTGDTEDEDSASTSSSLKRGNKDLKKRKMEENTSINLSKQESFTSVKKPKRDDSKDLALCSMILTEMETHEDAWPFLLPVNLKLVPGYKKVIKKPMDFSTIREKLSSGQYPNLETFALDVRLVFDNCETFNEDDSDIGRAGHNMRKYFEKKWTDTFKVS
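Multi-concentration screen (max 110 uM) measuring displacement of acetylated histone H3 peptide from BAZ2B by AlphaScreen, using 50 nM protein, 50 nM peptide and 10 ug/mL streptavidin donor plus Ni-chelate acceptor beads.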
JMJD2A Tudor inh – inhibitors of human JMJD2A Tudor domain | O75164 | AlphaScreen JMJD2A-Tudor / H3K4me3 peptide binding | Potency, µM (doses to about 114 µM), for the others: top-dose activity change, negative = inhibition, hits mostly inhibitors | actives 4.4% (n = 390,000); note: potency is the fitted concentration of half-maximal effect; % is set by controls: 0 for no effect and ±100 for the full control effect; nearly all actives have a fitted effect of over 50% in size
* hit, by the source's call; ? = inconclusive; / = no result shown; [ ] = remark or other dose. Unless noted, calls come from the whole dose curve; as a rule, active = well fitted inhibition curve with a large enough effect; inconclusive = small, poorly fitted or top-dose-only effect; inactive = no such curve, though single readings can be large or run the other way.

SMILES	Six1-Eya2 blk	CtBP-E1A inh	HP1b binding inh	G9a inh	BAZ2B inh	JMJD2A Tudor inh
Cc1nc(N2CCCC2)c2c(C(=O)Nc3ccc(C)c(Cl)c3)c(C)oc2n1	/	/	48%	-6%[59 µM]	7%[57.1 µM]	-14%
Nc1n[nH]c(N)c1N=Nc1ccc(Cl)cc1	-25	-20	-33%	-15%[59 µM]	45µM*	35µM*
COc1ccc(C(=O)NNC(=O)C(=O)NC2CCCCC2)cc1	-1	2	44%	-12%	-25%	1%
O=S(c1ccccc1O)S(=O)c1ccccc1O (centres undefined)	-24	-6	3.5µM*	/	/	0.79µM*
Cc1ccnc2nc(C(=O)NC3=NCCS3)nn12	20	23	37%	22%	-29%	-36%
CN1C(=O)/C(=C\C=C2/CCCN2C)N(C)C1=S	4	-10	2%	18µM*	-35%	-26%
O=C(Nc1ccc(Cl)cc1)Nc1cccc(C(=O)O)c1	3	-1	-1%	45%[0.501 µM]	-10%	-5%
CCOc1ccc(NC(=O)CN(C)C(=O)C2CC(=O)N(c3cccc(SC)c3)C2)cc1OCC (centres undefined)	-65*	-72*	16%	/	/	-22%
Cc1ccc(NC(=O)CSc2nc3ccccc3n2CC(=O)N2CCC(C)CC2)cc1C	/	/	34%	3%[59 µM]	-14%	-26%
Cc1ccc(C)c(N2CCN(C(c3ccc(F)cc3)c3nnc(-c4ccccc4)o3)CC2)c1 (centres undefined)	/	/	4%	?	-39%	?
N#C/C(=C\c1c(Oc2ccc(F)cc2)nc2ccccn2c1=O)c1nc2ccccc2s1	/	/	40%	2.2µM*	-4%	-16%
OC(COc1ccccc1)CN1CCN(C(c2ccccc2)c2ccccc2)CC1 (centres undefined)	-11	-14	9%	11%	?	-33%
Clc1ccc(/C=N/N2CCN(Cc3ccccc3)CC2)cc1	-20	/	?	50µM*	45µM*	56µM*
[O-]/[N+](=C\c1ccccc1)c1ccccc1	7	10	16%	10%[0.501 µM]	11%	-16%
COC(=O)c1ccc(NC(=O)CSCC(=O)OCC(=O)c2ccc(Br)cc2)cc1	0	7	56%	10µM*	-4%	-8%[57.1 µM]
CCOc1cc(CNc2ccc3cn[nH]c3c2)ccc1OC	?	17	6%	28µM*	?	?
O=C(OCC(=O)N1CCCC1)c1cc2c(cc1[N+](=O)[O-])OCCO2	4	/	44%	7%[2.33 µM]	4%	-17%
O=C(Cc1ccc(Br)cc1)N1CCCCCC1	5	4	39%	7%[12.7 µM]	4%	-4%
O=C(O)CN1C(=O)/C(=C\c2ccccc2OCc2ccccc2)SC1=S	-6	-1	/	/	/	/
O=C1c2c([N+](=O)[O-])cc([N+](=O)[O-])cc2S(=O)N1Cc1ccccc1 (centres undefined)	-4	-5	?	0.89µM*	45µM*	89µM*
COc1ccc(CNCc2ccccc2)cc1COc1ccc(NC(C)=O)cc1	/	/	21%	/	/	-18%
Cc1c(/C(O)=C2\C(=O)C(=O)N(CCN(C)C)C2c2cccs2)cnn1-c1ccccc1 (centres undefined)	3	4	9%	20µM*	-24%	-7%[11.4 µM]
Cc1ccnn1CC(=O)N/N=C/c1ccc2c(c1)OCO2	4	14	24%	29%[59 µM]	2%	-7%
O=C1C=CC(=O)c2c(O)c(N3CCN(CCO)CC3)c(Cl)c(O)c21	?	-13	?	/	/	50µM*
Cc1noc2ncnc(N3CCCC(C(=O)NC(C)C)C3)c12 (centres undefined)	/	/	4%	-5%[59 µM]	3%[57.1 µM]	-7%
SMILES	Six1-Eya2 blk	CtBP-E1A inh	HP1b binding inh	G9a inh	BAZ2B inh	JMJD2A Tudor inh
CCOc1ccccc1CNC(=O)c1cnc2sc(N3CCC(C)CC3)nn2c1=O	/	/	-5%	-7%[59 µM]	-1%	-18%
O=C(NCc1ccccn1)C1CC(=O)N(C2CCCC2)C1 (centres undefined)	-15	-8	22%	/	/	79µM*
COc1ccc(OC)c(NC(=O)c2cc3ccccc3o2)c1	4	4	27%	-45%[59 µM]	-16%	12%
Cc1nnc(SCC(=O)N(CC(C)C)c2c(N)n(Cc3ccccc3)c(=O)[nH]c2=O)n1N	2	0	12%	10µM*	-2%	-9%
CC(C)(C)OC(=O)N1CCC[C@H]1c1nnc(SCc2ccccc2F)o1	1	4	53%	50µM*	4%	3%
Cc1nn(-c2ccccc2)c(N)c1N=Nc1ccc(Cl)cc1	-23	-19	?	35µM*	40µM*	45µM*
NC(Cc1cc(I)c(Oc2ccc(O)c(I)c2)c(I)c1)C(=O)O (centres undefined)	/	/	/	-33%[2.33 µM]	/	/
COCCn1c(SCC(=O)c2ccccc2)nc2cc(C(=O)NC3CCCC3)ccc2c1=O	/	/	7%	3%[59 µM]	3%	-13%
CC(C)CSc1nnc2c(n1)[nH]c1ccccc12	-1	6	26%	13%	7%	-26%
O=C(NCc1ccc(F)cc1)C1CCCN1S(=O)(=O)c1ccccc1C(F)(F)F (centres undefined)	2	3	42%	15%[12.7 µM]	-2%	-21%
O=C(O)/C=C\C(=O)Nc1ccccc1C(=O)N1CCN(c2ccc(Cl)cc2)CC1	3	9	29%	-32%[2.33 µM]	-30%	?
CC(C)CNc1ncnc2onc(-c3ccc(Cl)cc3)c12	/	/	94%	14%[59 µM]	24%	31%
CN(C)c1oc(-c2ccccc2Cl)nc1S(=O)(=O)c1ccccc1	-11	0	4%	79µM*	?	?
COc1ccccc1CNCc1cccc(Oc2ccccc2)c1	12	10	-9%	8.9µM*	25µM*	40µM*
Cc1c(NC(=O)c2ccc(COc3ccc4ccccc4c3)o2)c(=O)n(-c2ccccc2)n1C	-4	-5	1%	?	50µM*	-31%
Cc1cc(C)c(/C([O-])=C(/C(=S)Nc2ccc(SC(F)F)cc2)[n+]2ccccc2)cc1C	-7	9	-22%	35µM*	22µM*	?
COc1ccc(S(=O)(=O)N(CCc2ccccc2)CC(=O)NCc2ccccc2)cc1OC	/	/	20%	-7%[59 µM]	-4%	-22%
CCCC(=O)NC(c1ccco1)c1c(O)ccc2ccccc12 (centres undefined)	-6	-9	-5%	13µM*	-27%	-35%
N#Cc1ccccc1Cn1cc(/C=C/[N+](=O)[O-])c2ccccc21	8	-22	7%	50µM*	?	-23%
COc1ccc(NC(=O)/C(Cl)=C(/Cl)S(=O)Cc2ccccc2Cl)cn1 (centres undefined)	-26	-10	-19%	10µM*	-16%	-21%
C[C@H](CO)N1C[C@H](C)[C@@H](CN(C)C(=O)Nc2ccccc2)Oc2ncc(-c3ccc(C#N)cc3)cc2C1=O	16	7	/	/	/	/
CC1=C(c2ccc(C(C)C)cc2)S(=O)(=O)N=C1N1CCC(C(=O)NCc2ccc(C)o2)CC1	/	/	45%	3%[59 µM]	2%	-10%
CN(C)/C=C/c1c([N+](=O)[O-])c2ccc(O)cc2n1-c1ccccc1	-11	-9	-28%	/	35µM*	?
